{"source": "the supplement of paper PMC10720658", "note": "± gives the standard deviation of the averaged measurements.", "data": [{"system": "AEK1 (Tb927.3.2440)", "assay": "percent reduction in TR-FRET probe signal relative to DMSO control; higher = stronger displacement of ATP-site probe (binding)", "details": "1 µM; incubation time 1 h", "units": {"percent reduction in TR-FRET probe signal": "%"}, "values": [{"smiles": "C=CC(=O)N1CCCC(n2c(=O)n(-c3ccc(Oc4ccccc4)cc3)c3c(N)ncnc32)C1", "note": "(stereo not drawn) [ONO-4059 analogue]", "percent reduction in TR-FRET probe signal": "4.33 ± 16"}, {"smiles": "C=CC(=O)Nc1cccc(Nc2nc(Nc3ccc(Oc4ccnc(C(=O)NC)c4)cc3)ncc2F)c1", "percent reduction in TR-FRET probe signal": "-4.93 ± 4.3"}, {"smiles": "CN(C)CCCn1cc(C2=C(c3c[nH]c4ccccc34)C(=O)NC2=O)c2ccccc21", "percent reduction in TR-FRET probe signal": "8.74 ± 7.2"}, {"smiles": "COc1cc2ncc(-c3ccccc3)nc2cc1OC", "note": "[Tyrphostin AG 1296]", "percent reduction in TR-FRET probe signal": "-3.11 ± 5.3"}, {"smiles": "O=C1c2ccccc2-c2n[nH]c3cccc1c23", "percent reduction in TR-FRET probe signal": "-3.83 ± 17"}, {"smiles": "Nc1cccc(-c2cc3c(Oc4cccc(O)c4)ncnc3[nH]2)c1", "percent reduction in TR-FRET probe signal": "18.7 ± 22"}, {"smiles": "CCNc1nc(Nc2cc(F)c(C(=O)N3CCOCC3)cc2OC)ncc1C(F)(F)F", "percent reduction in TR-FRET probe signal": "11.9 ± 11"}, {"smiles": "CS(=O)(=O)CCNCc1ccc(-c2ccc3ncnc(Nc4ccc(OCc5cccc(F)c5)c(Cl)c4)c3c2)o1.Cc1ccc(S(=O)(=O)O)cc1.Cc1ccc(S(=O)(=O)O)cc1", "percent reduction in TR-FRET probe signal": "19.5 ± 21"}, {"smiles": "CCCCCCCCCCCCCCCCCCOP(=O)([O-])OC1CC[N+](C)(C)CC1", "note": "[Perifosine (KRX-0401)]", "percent reduction in TR-FRET probe signal": "-18.1 ± 6.6"}, {"smiles": "Cn1ncc(Cl)c1-c1cc(C(=O)N[C@H](CN)Cc2ccc(F)c(F)c2)oc1Cl", "percent reduction in TR-FRET probe signal": "33.2 ± 9.4"}, {"smiles": "Cl.Cl.c1cc(-c2cnn3cc(-c4ccc(OCCN5CCCCC5)cc4)cnc23)ccn1", "note": "[Dorsomorphin 2HCl]", "percent reduction in TR-FRET probe signal": "-8.77 ± 4.9"}, {"smiles": "COc1cc2c(Oc3ccc4[nH]c(C)cc4c3F)ncnc2cc1OCCCN1CCCC1", "note": "[Cediranib (AZD2171)]", "percent reduction in TR-FRET probe signal": "63.4 ± 7.6"}, {"smiles": "CS(=O)(=O)N1CCc2c(-c3cnc(N)nc3)nc(N3CCOCC3)nc21", "percent reduction in TR-FRET probe signal": "-5.47 ± 9.1"}]}]}
